Bioassay records: PubChem, several laboratories
H9c2 protect – cardioprotection against H2O2-induced cell death, primary screen, uHTS, H9c2 cells, ATPLite luminescence | H9c2 cardiomyocytes, H2O2 injury protection, 2 h | protection from H2O2 cell death, % at 20 µM | 0.63% of 360,000 active | AID 588492, 2011;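 active = compounds giving at least 50% protection of heart cells from peroxide-induced death in the single-dose screen, raw or plate-pattern-corrected value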;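 also: 0% = DMSO wells with peroxide and 100% = DMSO wells without peroxide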
Calb FLC – C. albicans growth inhibition with fluconazole, primary screen, CaCi-2 strain, Alamar Blue fluorescence | C. albicans CaCi-2 (fluconazole-resistant clinical isolate) + fluconazole, 48 h | growth inhibition, % (no concentration beside the values) | 0.57% of 300,000 active | AID 1979, 2009;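 active = growth inhibition above about 58% in most replicates, limit read from the data, passing the limit was not always enough; inconclusive = exactly half the replicates above a set limit; inactive = most replicates below a set limit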;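 also: all wells also contain fluconazole at 8 µg/ml as a sub-toxic cotreatment; 0% = median of DMSO wells and 100% = median of geldanamycin control wells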
PHOSPHO1 block – PubChem AID 1565. inhibition, % at 13.3 µM. 1.1% of 290,000 active. recombinant PHOSPHO1, absorbance phosphatase assay; in the data active = inhibition above about 60%
Target sequence (Q8TCT1 whole entry, looked up): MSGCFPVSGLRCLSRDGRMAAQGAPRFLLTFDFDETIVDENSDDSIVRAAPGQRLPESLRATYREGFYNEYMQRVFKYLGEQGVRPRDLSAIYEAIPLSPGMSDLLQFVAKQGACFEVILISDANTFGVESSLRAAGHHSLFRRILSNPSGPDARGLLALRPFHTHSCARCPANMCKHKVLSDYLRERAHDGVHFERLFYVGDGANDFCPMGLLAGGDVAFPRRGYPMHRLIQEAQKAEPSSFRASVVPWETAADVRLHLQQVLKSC
Efflux pump mplx – inhibitors of Candida efflux pumps in yeast, primary screen, S. cerevisiae, Nile Red, multiplex | S. cerevisiae Candida pump triplex | inhibition, % at 10 µM | 0.44% of 330,000 active | AID 485275, 2010;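 active = plate passing quality check with inhibition over a set limit, or well fluorescence over plate mean plus 4 SD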;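 also: Nile Red retained in pooled yeast measured as flow cytometry median fluorescence; 0% = buffer negative control and 100% = Enniatin B positive control; higher means more Nile Red kept so more efflux inhibition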
Cl transport mod – KCC2 cotransporter modulators, thallium flux, primary screen, cell-based, HEK293 KCC2, FluoZin-2 fluorescence, MLSMR; KCC2 cells, thallium flux FluoZin-2 fluorescence; B-score of Tl+ flux slope (higher = more flux/activation; lower = inhibition) at 10 µM; AID 1456, 2008; Solute carrier family 12 member 5 (Homo sapiens), Q9H2X9; 2.2% of 190,000 active;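 active = thallium flux slope and its plate-corrected score both differing from the plate sample mean at a set confidence after two filtering rounds, in either direction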;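 also: slope of fluorescence scaled to starting intensity during 10 to 20 s after thallium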
* hit, by the source's call; ? = inconclusive; nt = no result given. Shown are actives, neighbours in structure and some others; about 3.3% of the full set was active somewhere.

SMILES | H9c2 protect | Calb FLC | PHOSPHO1 block | Efflux pump mplx | Cl transport mod
O=C(c1ccccc1)N(c1ccccc1)c1ccccc1O | -0.1 | nt | nt | nt | nt
C[C@H](NC(=O)c1nc[nH]c1C(=O)NCCCCCNC(=O)OC(C)(C)C)C(=O)OCc1ccccc1 | 43.3 | -4.1 | 13.5 | nt | -4.36*
CN(c1ccc(OCC(=O)OCC(=O)Nc2ccc(F)cc2)cc1)S(=O)(=O)c1ccc(Cl)cc1 | 1.0 | -4.5 | 4.1 | 0.1 | 0.0318
O=C1N[C@H]2CC=C[C@H]2Nc2ccccc21 | 50.9* | nt | nt | -0.3 | nt
COc1ccccc1CC(=O)N1CCN(S(=O)(=O)c2ccccc2F)CC1 | -3.5 | nt | nt | -0.1 | nt
CN(C)c1ccc(CNC(=O)C2Cc3c(-c4ccccc4Oc4ccccc4)ccnc3O2)cc1 (centres undefined) | -2.6 | nt | nt | nt | nt
Cc1cc(-c2csc(N)n2)c(C)n1C | -4.7 | 0.9 | 86.4* | -0.1 | -0.0271
Cc1cccc(NC(=O)c2cc(-c3ccco3)nc3ccccc23)n1 | 60.7* | -6.0 | 17.9 | 0.3 | 0.00461
CS(=O)(=O)c1nc(-c2cccs2)cc(C(F)(F)F)n1 | nt | 96.9* | 25.1 | -0.2 | nt
COc1cc(/C=N/NC(=O)c2cccnc2)ccc1OS(=O)(=O)c1ccc(F)cc1 | 84.8* | -14.3 | 4.7 | 0.1 | nt
Cc1ccc(OCC(=O)N/N=C/c2cccc3cccnc23)cc1 | 55.9* | -10.4 | -0.6 | 0.0 | nt
COc1ccc(OCc2n[nH]c(=S)n2-c2ccc(C)cc2)cc1 | 0.0 | -0.4 | 91.9* | 0.0 | -0.239
COc1ccc([C@H]2CC(=O)C=C(c3ccc(C(=O)O)cc3)C2)cc1OC | 7.9 | nt | nt | -0.2 | nt
COc1cccc(C(=O)Nc2cc(C)c3c(=O)oc4ccccc4c3n2)c1 | 90.4* | -1.2 | 4.0 | -0.5 | 0.76
CCC1(C)Cc2c(C#N)c(N)sc(=S)c2CO1 (centres undefined) | -7.2 | 14.3 | 89.7* | -0.2 | nt
COC(=O)c1ccc2nc(C3CCCCC3)c(Cc3ccc(OC)cc3C)n2c1 | 6.9 | nt | nt | nt | nt
CCCCCC(=O)Nc1nc(C)c(-c2csc(Nc3ccc(Cl)cc3)n2)s1 | -5.3 | -5.0 | -143.4 | -0.1 | 0.00329
COc1ccc(-n2nc3c(c2NC(=O)COc2ccccc2F)CS(=O)(=O)C3)cc1 | 1.6 | 1.6 | 38.1 | -0.1 | nt
Cc1cc(C)c2c(N)c(C(=O)N/N=C/c3cccnc3)sc2n1 | 66.5* | 4.2 | 7.5 | -0.1 | 1.14
C=CCn1c(COc2ccc(Cl)cc2)nnc1SCc1ccc(C#N)cc1 | -0.2 | 2.2 | 88.4* | 0.5 | -1.39
CCn1cc(/C=C(\NC(=O)c2ccccc2F)C(=O)NCCN2CCOCC2)c2ccccc21 | 4.8 | 19.1 | 64.9* | 0.1 | nt
COc1cc(/C=N/N=C2/NC(=O)C(Cc3ccc(F)cc3)S2)ccc1O (centres undefined) | -16.3 | -6.9 | -17.0 | 0.1 | -2.26
N#Cc1nc(Cc2cccc3ccccc23)oc1N1CCCCC1 | -22.1 | 13.1 | 22.0 | 0.3 | -6.15*
OCCN1CCN(C(=S)NC2CCCC2)CC1 | 0.6 | 88.3* | 32.5 | -0.1 | 0.0918
COc1cc(/C=N/NC(=O)c2cccnc2)ccc1OS(=O)(=O)c1cc(C)ccc1C | 62.3* | 7.7 | -7.4 | 0.1 | -1.82
SMILES | H9c2 protect | Calb FLC | PHOSPHO1 block | Efflux pump mplx | Cl transport mod
COc1ccc(Cl)cc1C(=O)Nc1nc(C)cc(C)n1 | 3.1 | 5.0 | 24.7 | 0.3 | nt
CC(Oc1ccccc1)c1ccnc2nc(N3CCOCC3)nn12 (centres undefined) | -2.9 | -18.3 | 60.0* | 0.0 | 0.00728
CCOC(=O)c1c(NC(=O)Cn2nc([N+](=O)[O-])c(Br)c2C)sc2c1CCC(C)C2 (centres undefined) | -3.8 | 2.2 | 3.9 | 0.0 | 0.871
O=C(OCC(=O)N1CCCCCC1)c1n[nH]c(=O)c2ccccc12 | 51.3* | 3.9 | -73.1 | -0.1 | -0.0739
Cc1ccc(C2(c3ccccc3)NC(=O)N(CC(=O)NC3(C#N)CCCC3)C2=O)cc1C (centres undefined) | -1.0 | nt | nt | -0.1 | nt
CC(C)C(=O)N(c1ccc2oc(=O)sc2c1)S(=O)(=O)c1cccs1 | 37.4 | -7.5 | 87.0* | -0.3 | nt
Cc1occc1-c1nnc(SCC(=O)N2CCOCC2)n1CC(C)C | -1.3 | 3.6 | -4.4 | 0.1 | nt
CC(NC(=O)COc1ncnc2cc([N+](=O)[O-])ccc12)c1ccccc1 (centres undefined) | 11.3 | -5.6 | -4.5 | 0.2 | -0.109
Cc1ccccc1C(=O)N1CCN(CCNC(=O)C(=O)Nc2ccc(Br)cc2)CC1 | -1.4 | 2.3 | 41.4 | 0.0 | nt
CC(C)CN(C)C(=O)CCc1nnc(Cc2cccc(C(F)(F)F)c2)o1 | 5.4 | 0.4 | 26.9 | 0.1 | -0.269
O=C(Oc1ccc2c(-c3ccccc3)cc(=O)oc2c1)C1CCCCC1 | 87.6* | 7.0 | 39.3 | 0.0 | -1.78
COCc1nnc(NC(=O)c2ccc(S(=O)(=O)N3CCCCCC3)cc2)o1 | 8.6 | 79.5* | 25.4 | 0.3 | nt
CN1CCN(C(=S)NC(=O)c2ccccc2Br)CC1 | 2.1 | 9.3 | 36.4 | 0.1 | nt
CC(=O)Nc1ccc(NC(=O)COC(=O)c2ccc([N+](=O)[O-])o2)cc1 | 22.6 | nt | nt | 0.1 | nt
COc1ccc(CNc2oc(Cc3cccc4ccccc34)nc2C#N)cc1 | -23.0 | -5.6 | -6.1 | -0.4 | -5.23*
CCCNC(=O)c1ccc(N2CCC3(CC2)CC(c2ccccc2)=NO3)c(NC(=O)c2ccco2)c1 | 89.8* | 33.0 | 25.4 | 0.0 | nt
COc1ccc(CO[C@@H]2O[C@H](CO)[C@@H](O)[C@H](O)[C@H]2NC(C)=O)cc1OC | -5.2 | 1.1 | 43.7 | -0.1 | nt
CCCCCC(=O)Nc1nc(C)c(-c2csc(Nc3cc(Cl)ccc3C)n2)s1 | -0.5 | -4.0 | 69.6* | 0.2 | 0.0969
Cc1ccc(S(=O)(=O)Oc2ccccc2/C=N/N=C(N)N)cc1 | 1.5 | -4.4 | 39.4 | 0.1 | 0.0451
Cc1ccc2cc(COC(=O)c3ccncc3)c(=O)[nH]c2c1 | -0.2 | 9.0 | 85.6* | 0.3 | nt
CCn1c(NCc2ccc3c(c2)OCO3)nc2ccccc21 | -7.7 | -14.1 | 65.2* | 0.3 | 0.0449
Cc1nc(SCC(=O)c2ccccc2)n[nH]1 | 25.0 | -5.8 | 97.8* | 0.1 | -0.149
CC(C)C(=O)N(c1cc2sc(=O)oc2c2ccccc12)S(=O)(=O)c1cccs1 | -4.1 | ? | 92.1* | 0.1 | nt
N#Cc1ccc(-c2nc3cc(Cl)ccc3c(=O)n2O)cc1 | 14.3 | 100.9* | 10.6 | 0.8 | nt
COc1ccc(-c2nnc3ccc(SCC(=O)Nc4nc5ccccc5s4)nn23)cc1OC | 50.5* | 4.1 | -2.9 | -0.2 | -0.779
c1csc(-c2nnsc2-c2nc3ccccc3[nH]2)c1 | 8.0 | -5.3 | 96.2* | -0.1 | -0.31
COc1ccc(N2CCN(C(=O)COC(=O)c3ccc(OC(F)F)cc3)CC2)cc1 | -2.5 | nt | nt | 0.0 | nt
N#Cc1c(Cl)nc(-c2ccncc2)nc1-c1ccccc1 | 0.5 | -3.8 | 32.7 | 0.8 | nt
